{
  "source": "PubChem BioAssay (NCI)",
  "note": "Compounds without any hit were thinned out: in the full panel of roughly 83,000, 20% have a hit.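 Treatment: one concentration, 48 hours, 96-well format. Scoring: percent growth, with anything below 10 considered active.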 Active and inactive are the calls of the source.",
  "data": [
    {"tested_on": "OVCAR-4 ovarian", "assay": "NCI-60 one-dose screen, 48 h (100 = growth as untreated, 0 = no growth, -100 = all killed)", "settings": "10 µM unless noted", "protocol": "Growth inhibition of the OVCAR-4 human tumor cell line is measured as a screen for anti-cancer activity. Cells are grown in 96 well plates and exposed to the test compound for 48 hours. Compounds are tested at a single concentration, which is 10^-5 M for most compounds. The reported endpoint is percent growth (GI% or GIPRCNT), where numbers from 0 - 100% represent growth inhibition, and numbers from -100% - 0 represent cell death. For example, a value of 40 represents 60% growth inhibition. A value of 0 means no net growth occurred over the course of the experiment. A value of -40 indicates 40% of cells at the beginning of the experiment died by the end of the experiment. A value of -100 means all cells are dead at the end of the experiment.\nNCI-60 Human Tumor Cell Lines Screen was performed using the standard one-dose NCI protocol, which is described in more detail at https://dtp.cancer.gov/discovery_development/nci-60/default.htm.\nCompounds with GIPRCNT values below 10 were considered active. Activity score was based on GIPRCNT using the following formula: […]\nScore is 0 for GIPRCNT values of 100 or above, 50 for GIPRCNT values of 0, and 100 for GIPRCNT values of -100.", "values": [
      {"smiles": "CCN1CCN(c2nc3ccccc3c3c(=O)c4cc(F)ccc4sc23)CC1", "growth": "63% (inactive)"},
      {"smiles": "O=C(Nc1ccccc1)Oc1cccc2cccnc12", "growth": "76.8% (inactive)"},
      {"smiles": "C=CC(=O)N1CC2(CCC(n3nc(-c4ccc(Oc5ccccc5)cc4)c4c(N)ncnc43)CC2)C1", "growth": "-10.7% (active)"},
      {"smiles": "CC(C)(C)CC(C)(C)N(CSc1ccc(Cl)cc1)CSc1ccc(Cl)cc1", "growth": "50.1% (inactive)"},
      {"smiles": "CCCCCCCCCCCC(=O)[O][Sn]([CH2]CCC)([CH2]CCC)[CH2]CCC", "growth": "-98.5% (active)"},
      {"smiles": "COc1ccc(OC)c2ncccc12", "growth": "102% (inactive)"},
      {"smiles": "Cc1cc(=O)c2c(C)ccc(C)c2[nH]1", "growth": "106% (inactive)"},
      {"smiles": "CCN(CC)c1ccc(/C=C(\\C#N)c2cc3ccccc3[nH]2)cc1", "growth": "68.2% (inactive)"},
      {"smiles": "NC(=O)c1cc(Cl)ccc1NC(=O)COc1ccccc1", "growth": "101% (inactive)"},
      {"smiles": "CC(=O)Nc1ccc(S(=O)(=O)N/N=C\\c2ccc(Cl)c(Cl)c2)cc1", "growth": "113% (inactive)"},
      {"smiles": "COc1ccc(C2=NOC(CC(=O)N(CCO)CCO)C2)cc1OC1CCCC1", "note": "(stereo not given)", "growth": "102% (inactive)"},
      {"smiles": "Cc1ccc(N(CSc2ccc(Cl)cc2)CSc2ccc(Cl)cc2)cc1", "growth": "85.2% (inactive)"},
      {"smiles": "O=S(=O)(Nc1ccc(Cl)c(Cl)c1)c1ccc(-c2cnc(C3CC3)o2)cc1", "growth": "46.4% (inactive)"},
      {"smiles": "COc1ccc(/C=C(\\C#N)c2cc3ccccc3n2C)cc1", "growth": "37.1% (inactive)"},
      {"smiles": "CC(=O)Nc1ccc(Sc2ccc([N+](=O)[O-])o2)cc1", "growth": "23.5% (inactive)"},
      {"smiles": "CCOC(=O)c1c(-c2cc(OC)c(OC)c(OC)c2)csc1N", "growth": "118% (inactive)"},
      {"smiles": "Cn1c(=O)c(S(=O)(=O)c2ccccc2)cc2ccc3c(cnn3-c3ccc(Cl)cc3)c21", "growth": "39.1% (inactive)"},
      {"smiles": "O=c1[nH]c(-c2ccncc2)nc2sc3c(c12)CCCCCC3", "growth": "1.18% (active)"},
      {"smiles": "c1ccc(-c2n(Cc3ccc4ccccc4c3)c3ccccc3[n+]2Cc2ccc3ccccc3c2)cc1", "growth": "-4.85% (active)"},
      {"smiles": "COc1ccc(-c2nn(-c3ccc(NC(=O)c4ccc(Cl)c(Cl)c4)cc3)cc2-c2ccncc2)cc1Cl", "growth": "79.5% (inactive)"},
      {"smiles": "Cc1nc(NC(=O)COc2cccc(/C=C3\\COc4ccccc4C3=O)c2)sc1C", "growth": "55.1% (inactive)"},
      {"smiles": "NC(=O)c1c(Br)c(Br)c(Br)c(Br)c1C(=O)O", "note": "(tested in a mixture with another compound)", "growth": "94.3% (inactive)"},
      {"smiles": "CCN(c1ccc(C(=O)N2CCN(c3ccccc3)CC2)cc1)S(C)(=O)=O", "growth": "107% (inactive)"},
      {"smiles": "COc1ccc(NS(=O)(=O)c2ccc(-c3cnc(C4CC4)o3)cc2)cc1", "growth": "60.8% (inactive)"},
      {"smiles": "O=C(Nc1ccc(Cl)c(Cl)c1)OCn1ncc2ccc([N+](=O)[O-])cc21", "growth": "93.6% (inactive)"},
      {"smiles": "O=C1C(Cl)=C(NCCCN2CCOCC2)C(=O)c2ccccc21", "growth": "77.1% (inactive)"},
      {"smiles": "Cc1nc2cc(Nc3nc(Cl)nc(Nc4ccc(F)cc4)n3)ccc2n1Cc1ccccc1", "growth": "85.8% (inactive)"},
      {"smiles": "COc1ccc(OC)c(/C=C2\\Oc3cc(O)ccc3C2=O)c1", "growth": "86.7% (inactive)"},
      {"smiles": "COc1nc2c(cc1S(=O)(=O)c1ccccc1)CCc1c-2cnn1-c1ccccc1Cl", "growth": "67.8% (inactive)"},
      {"smiles": "CC(C)NCC(O)COc1ccc(CCOCC2CC2)cc1", "note": "(stereo not given)", "growth": "82.5% (inactive)"},
      {"smiles": "COc1cc(NC(=O)COc2ccccc2)c(C(N)=O)cc1OC", "growth": "93.9% (inactive)"},
      {"smiles": "Cc1cccc2c(=O)c3c(sc12)c(NCCCN)nc1ccccc13", "growth": "47.4% (inactive)"},
      {"smiles": "Cc1cc(Cl)c2c(Cl)ccc(Cl)c2n1", "growth": "128% (inactive)"},
      {"smiles": "CC1=CN2C(=NC3=C(CCCC/C3=C\\c3ccccc3)C2c2ccccc2)S1", "note": "(stereo not given)", "growth": "95.8% (inactive)"},
      {"smiles": "CCCN1CCN(c2ccc3nc(-c4ccc5nc(-c6ccc(C(F)(F)F)cc6)[nH]c5c4)[nH]c3c2)CC1", "growth": "-82.5% (active)"},
      {"smiles": "Cc1nc(-c2ccccc2)cc2c(O)c(C(=O)N/N=C/Cc3ccccc3)[nH]c(=O)c12", "growth": "110% (inactive)"},
      {"smiles": "O=C(c1ccc2ncc(-c3nc(NC4CC4)ncc3F)n2c1)N1CCOCC1", "growth": "63.2% (inactive)"},
      {"smiles": "COc1ccc(C2OCC(C)(C)CO2)cc1OC", "growth": "104% (inactive)"},
      {"smiles": "C1CCC([PH+](C2CCCCC2)C2CCCCC2[PH+](C2CCCCC2)C2CCCCC2)CC1.[Au].[CH-]1CCCCC1CC1CCCC[N-]1", "note": "(stereo not given)", "growth": "37.5% (inactive)"},
      {"smiles": "Brc1ccc(Br)nn1", "growth": "26% (inactive)"}
    ]}
  ]
}
